Screens from PubChem.
HIF act – HIF pathway transcriptional activation; U2OS HRE-luciferase reporter, luminescence; normalized: DMSO 0%, desferrioxamine 100%; activation, % at 7.5 µM (by protocol); actives 0.32% (n = 300,000);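 active = mean activation of at least 10% of the iron chelator positive control signal, with at least half of replicates also reaching 10%; inconclusive = mean and replicate majority disagree about reaching 10%; inactive = mean and most replicates under 10%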
Platelet DG rel – modulates dense granule release in human platelets; human platelet-rich plasma, SFLLRN dense granule ATP release, luminescence; inhibition, %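 (compounds screened at 7.5 µM in platelet-rich plasma)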; actives 0.22% (n = 300,000);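 active = mean replicate score, as percent of positive control, at or above 50; inconclusive = mean below 50 but at least one replicate at or above 50; inactive = mean and every replicate below 50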
KLF5 inh – inhibitors of KLF5 expression. DLD-1 KLF5 promoter-luciferase reporter, luminescence. inhibition, % at 5 µM. actives 0.23% (n = 290,000);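 active = inhibition above a per-plate limit of that plate's mean compound inhibition plus 3 SD, cut at about 60% in these data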;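 also: 0% = DMSO wells and 100% = LY294002 at 200 µM; higher means less KLF5 promoter-driven luciferase light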
aSyn UTR inh – MLPCN primary screen, SNCA 5' untranslated region. alpha-synuclein 5'UTR reporter, inhibitor activity. actives 0.82% (n = 300,000). inhibition, % (tested at 7.5 µM); in the data active = inhibition above about 60%; inconclusive = no clear call, values can overlap the other calls;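 also: H4 neuroglioblastoma cells stably carrying SNCA 5'UTR luciferase fusion; 0% = DMSO wells and 100% = positive control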
Wee1 stabilizer – blocks degradation of human Wee1 kinase; P30291; actives 1.2% (n = 220,000); reporter increase, % at 5 µM; HeLa Luc-Wee1K328M stability, luciferase luminescence; 100% = proteasome inhibitor MG132 effect;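 active = activation above the mean of all tested compounds plus 3 SD, set per screening run, cut at about 8.8% in these data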;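 also: cells exposed to compound for 20 h before luminescence read; 0% = DMSO alone and 100% = MG132 at 30 µM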
Target sequence (P30291 whole entry K328M): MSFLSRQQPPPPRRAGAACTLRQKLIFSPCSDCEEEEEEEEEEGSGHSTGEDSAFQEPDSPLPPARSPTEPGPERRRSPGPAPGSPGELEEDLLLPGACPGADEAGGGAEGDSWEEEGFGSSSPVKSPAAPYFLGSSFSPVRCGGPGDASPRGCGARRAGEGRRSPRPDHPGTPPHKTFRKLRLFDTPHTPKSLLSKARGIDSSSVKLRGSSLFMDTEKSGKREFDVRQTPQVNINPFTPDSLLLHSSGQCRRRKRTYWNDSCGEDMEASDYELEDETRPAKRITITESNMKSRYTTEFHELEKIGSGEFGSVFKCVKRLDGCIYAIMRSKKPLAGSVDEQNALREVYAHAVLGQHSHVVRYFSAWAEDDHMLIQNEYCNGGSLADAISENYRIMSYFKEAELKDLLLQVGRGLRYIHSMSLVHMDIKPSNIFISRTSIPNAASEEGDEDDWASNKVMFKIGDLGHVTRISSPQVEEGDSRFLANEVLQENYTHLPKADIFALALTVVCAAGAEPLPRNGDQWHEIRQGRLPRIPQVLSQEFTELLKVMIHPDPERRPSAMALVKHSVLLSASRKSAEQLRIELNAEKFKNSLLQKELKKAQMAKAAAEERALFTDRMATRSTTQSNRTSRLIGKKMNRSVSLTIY
Wee1 degr conf – human Wee1 degradation inhibition, confirmation | HeLa Luc-Wee1K328M degradation, luminescence; vehicle 0%, proteasome-blocked wells 100% | activation, % at 5 µM | actives 4% (n = 1,100) | AID 1410 | shares compounds with Wee1 stabilizer; in the data active = activation above about 8.9%
* marks the source's active call; other numbers are inactive results; u = inconclusive; x = no result given. Compounds with a hit are over-represented: about 2.1% of the library has one in this group of screens.

SMILES	HIF act	Platelet DG rel	KLF5 inh	aSyn UTR inh	Wee1 stabilizer	others
CCC(=O)Nc1ccc(C(=O)Nc2cccc(C)n2)cc1	2	20	-80	-169	2
CCCN1CCC(=NNc2ccc(S(N)(=O)=O)cc2[N+](=O)[O-])CC1	0	1	3	3	5
C/C(CC(=O)Nc1ccccn1)=N\NC(=O)c1ccccc1O	3	-3	23	71*	x
COc1ccccc1NC(=O)c1ccc(Br)c(S(=O)(=O)N2CCCC2)c1	0	-5	-2	-19	x
COC(=O)/C=C/c1ccc(OC(=O)OC)c(OC(=O)OC)c1	1	-4	-92	-36	12*	Wee1 degr conf=1
C/C(=N\NC(=O)c1nnn(-c2nonc2N)c1-c1cccs1)c1cccc(O)c1	6	25	-42	-35	x
COc1ccc(-c2cc(C(=O)N/N=C(\C)c3cccnc3)c3ccccc3n2)c(OC)c1	1	-5	-5	4	x
O=C(C1CCCN(Cc2ccccc2Br)C1)N1CCCCC1 (centres undefined)	-1	6	-47	22	11*
COc1ccc(CNCCNC(=O)c2cccs2)c(OC)c1OC	-1	4	-36	4	12*	Wee1 degr conf=-1
Cc1cc(NC(=O)CCN2C(=O)/C(=C/c3ccccc3Cl)SC2=S)no1	0	9	-9	-21	2
O=C(CNCc1ccccn1)N1CCc2ccccc2C1	0	3	-11	-25	-2
O=C(O)C[C@H](O)C[C@H](O)/C=C/c1c(C2CC2)nc2ccccc2c1-c1ccc(F)cc1	-3	-1	x	104*	x
O=C(Nc1ccccc1)C1=C[C@H](c2ccc(Br)cc2)C[C@H](OCc2ccc(CO)cc2)O1	0	1	1	-14	11*	Wee1 degr conf=5
Oc1c(CN2CCOCC2)ccc2ccccc12	0	4	-46	-20	11*	Wee1 degr conf=0
Cn1c(CCN2CCCCC2)nc2cc([N+](=O)[O-])ccc21	0	-2	-14	20	-2
CCOC(=O)c1ccccc1NC(=O)CN(c1ccc(OCC)cc1)S(C)(=O)=O	1	-3	14	35	12*	Wee1 degr conf=4
O=C(C1=NN[C@@H]2C(=O)N(Cc3ccccc3)C(=O)[C@H]12)c1ccc(F)cc1	-1	5	6	-8	11*	Wee1 degr conf=-3
CC(C)Cc1nnc(NC(=O)CCC(=O)NC2CCCCCC2)s1	0	1	4	18	x
CNc1nc(-c2ccc3c(c2)CCN3C(=O)c2ccccc2F)cs1	5	7	-144	-90	11*	Wee1 degr conf=7
O=C(Nc1nc2c(s1)CCCC2)c1ccc2ncsc2c1	0	11	-45	-36	20*	Wee1 degr conf=1
CCC1CCC(NC(=O)Nc2cccc(OC)c2)CC1 (centres undefined)	2	-3	-115	-193	16*	Wee1 degr conf=4
CCOC(=O)C1CCCN(S(=O)(=O)c2cc3c4c(c2)CCC(=O)N4CCC3)C1 (centres undefined)	0	17	x	6	x
COc1cccc(/C=N/NC(=O)C(=O)N/N=C/c2cccc(OC)c2O)c1O	x	x	-5	x	-2
COc1cc(C)c(S(=O)(=O)N2CCOCC2)cc1C(C)C	-1	8	-8	18	2
COc1cc(/C=N/Nc2ccc(S(N)(=O)=O)cc2[N+](=O)[O-])cc(OC)c1O	0	4	-10	-11	11*	Wee1 degr conf=-1
SMILES	HIF act	Platelet DG rel	KLF5 inh	aSyn UTR inh	Wee1 stabilizer	others
Cc1c(C)c2ccc(OCC(=O)Nc3nccs3)cc2oc1=O	-4	10	-12	66*	x
CCOC(=O)Cn1c(=NC(=O)CSC(C)=O)sc2cc(OC)ccc21	0	14	-17	-14	0
Cc1ccc(S(=O)(=O)N/N=C\c2cn(CC(N)=O)c3ccccc23)cc1	0	-1	-10	8	x
COc1ccc(OC)c(-c2cc(C(=O)N3CCCc4ccccc43)no2)c1	0	-9	-8	6	-1
O=C(/C=C/c1ccco1)NC(=S)Nc1cccc(-c2nc3ccccc3s2)c1	5	9	-2	-36	13*	Wee1 degr conf=8
CCC(C)[C@H](NC(=O)N1CCN(c2cccc(C(F)(F)F)c2)CC1)C(=O)OC (some centres undefined)	0	0	-13	-24	12*	Wee1 degr conf=3
CCOc1ccccc1NC(=O)Nc1cnccn1	0	10	-15	33	17*	Wee1 degr conf=2
CCOC(=O)c1ccc(NC(=O)Nc2ccc3c(c2)OCCO3)cc1	1	-1	-27	-55	-3
COc1ccc(C2=NC(=O)/C(=C\c3cc(OC)c(OC)c(OC)c3)O2)cc1	x	x	-21	x	3
COc1cc(C(=O)Nc2ccc(C)cc2)c2ccccc2n1	1	-1	62	82*	x
O=C(O)CSC1CC(=O)N(c2ccc(Br)cc2)C1=O (centres undefined)	-1	-9	-30	6	x
Cc1cc(-c2ccc(C(C)C)c(S(=O)(=O)N3CCC(C)CC3)c2)on1	0	-2	-7	19	x
CSc1cccc(NC(=O)c2cnn3ccccc23)c1	2	12	-154	-100	5
COc1ccc(-c2cc(C(=O)NCC3CCCO3)on2)cc1OC (centres undefined)	0	-3	-7	-5	x
CCn1c(CSc2nc3ccccc3s2)nnc1SCC(N)=O	1	-1	0	16	16*	Wee1 degr conf=2
CCN(CC(=O)NCc1ccncc1)S(=O)(=O)c1ccccc1	-1	-8	-11	6	x
CCCNS(=O)(=O)c1cc(Cl)ccc1OC	0	9	-2	15	0
Cc1ccc(C(=O)NCC(=O)OCC(=O)N2CCCc3ccccc32)cc1	0	-3	-15	-8	-1
COc1cccc(NC(=O)C2CC2)c1	0	5	x	0	x
COc1cc(NC(=O)c2cc(Cl)nnc2Cl)cc(OC)c1OC	0	-11	-12	-53	10*
COc1cccc(NC(=O)NC2CCCc3ccccc32)c1 (centres undefined)	-1	1	-36	18	-1
O=C(CCNS(=O)(=O)c1cccs1)N1CCc2ccccc2C1	1	-4	-57	-59	19*	Wee1 degr conf=1
Cc1ccc2nc(-c3ccc(NC(=S)NC4CC(C)(C)NC(C)(C)C4)cc3)sc2c1	-7	0	-128	121*	20*	Wee1 degr conf=3
Cc1cc2nc(-c3cccc(NC(=O)c4ccc(Br)o4)c3C)oc2cc1C	0	3	-37	-4	14*	Wee1 degr conf=0
Cn1c(=N)n(CC(=O)c2ccc(Cl)c(Cl)c2)c2ccccc21	-29	9	41	81*	x
Cc1c(Cl)cccc1NC(=S)N1CCC(N(C)CC2CCCO2)CC1 (centres undefined)	x	6	-4	-3	-2
Cc1c(C(=O)N(C)C)sc(NC(=O)c2cccc([N+](=O)[O-])c2)c1C#N	0	0	-43	-51	10*
